Laboratory results published in PubChem BioAssay (NCATS).
Values joined by “and” are separate entries in the source; they are usually repeats but may differ in a detail not shown here. Identical values can stand only once. Inconclusive results are not listed. A call without a number means that no potency is given here. Some structures have more than one record in an assay (separate samples or runs), and their calls can disagree. Active and inactive are the calls of the source. Unless noted, the call rests on the fitted dose curve; in most records, active means well fitted curve in the direction sought with a large enough effect; inconclusive means small, poorly fitted or top-dose-only effect, or another doubt; inactive means no such curve, though single readings can be large; an effect the other way counts as inactive or inconclusive.

Assays:
[1] = molecular target: Calcium and integrin-binding protein 1 (Homo sapiens) (UniProt Q99828); assay: Primary qHTS for Identification of Calcium Integrin Binding Protein 1 (CIB1) Competitor (AID 1508620);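 further: GST tagged CIB1 binding a fluorescein labelled alphaIIb integrin peptide tracer; top concentration of the series differs between compounds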
Chain of Calcium and integrin-binding protein 1 (Homo sapiens) (Q99828 whole entry, looked up): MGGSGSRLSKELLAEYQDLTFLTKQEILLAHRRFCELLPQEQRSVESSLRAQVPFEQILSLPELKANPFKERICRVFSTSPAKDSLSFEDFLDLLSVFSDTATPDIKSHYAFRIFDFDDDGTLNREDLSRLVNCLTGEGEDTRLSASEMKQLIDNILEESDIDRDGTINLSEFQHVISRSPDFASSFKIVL
Outline: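 Fluorescence polarization competition: CIB1-GST (1 uM final) preincubated with compound 15 min at room temperature, then FITC-labeled alphaIIb peptide (100 nM final) added for another 15 min. Polarization read at Ex 480/Em 540.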

[2] = Primary qHTS for small molecule stabilizers of the endoplasmic reticulum resident proteome: Secreted ER Calcium Modulated Protein (SERCaMP) assay (AID 1508630); further: potency means the concentration at half of the fitted maximal effect
Outline: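 The SH-SY5Y reporter protocol was run at 3 concentrations up to 38.3 uM (primary) or 11 concentrations (follow-up): 16 h compound, 100 nM thapsigargin for 4 h, then extracellular luciferase luminescence.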

[3] = Primary qHTS for inhibitors of nuclear receptor binding SET domain protein 2 (NSD2) in an isogenic RCH-ACV NSD2 p.E1099K mutant (9B) (AID 1645876); further: nearly all actives have a fitted effect of over 70% in size; further: potency means the concentration at half of the fitted maximal effect
[4] = Primary qHTS for inhibitors of nuclear receptor binding SET domain protein 2 (NSD2) in an RCH-ACV wild type WT cells (2C) (AID 1645877); further: nearly all actives have a fitted effect of over 70% in size; further: potency means the concentration at half of the fitted maximal effect
[5] = molecular target: Cytochrome P450 2D6 (Homo sapiens) (UniProt P10635); assay: Cytochrome P450 family 2 subfamily D member 6 (CYP2D6) small molecule antagonists: luciferase biochemical (cell-free) qHTS assay (AID 1645840; active means well fitted curve in the direction sought with a large enough effect in the repeat runs; an effect the other way counts as inactive or inconclusive; further: series mostly up to about 57 µM; nearly all actives have a fitted effect of over 55% in size)
Chain of Cytochrome P450 2D6 (Homo sapiens) (P10635 whole entry, looked up): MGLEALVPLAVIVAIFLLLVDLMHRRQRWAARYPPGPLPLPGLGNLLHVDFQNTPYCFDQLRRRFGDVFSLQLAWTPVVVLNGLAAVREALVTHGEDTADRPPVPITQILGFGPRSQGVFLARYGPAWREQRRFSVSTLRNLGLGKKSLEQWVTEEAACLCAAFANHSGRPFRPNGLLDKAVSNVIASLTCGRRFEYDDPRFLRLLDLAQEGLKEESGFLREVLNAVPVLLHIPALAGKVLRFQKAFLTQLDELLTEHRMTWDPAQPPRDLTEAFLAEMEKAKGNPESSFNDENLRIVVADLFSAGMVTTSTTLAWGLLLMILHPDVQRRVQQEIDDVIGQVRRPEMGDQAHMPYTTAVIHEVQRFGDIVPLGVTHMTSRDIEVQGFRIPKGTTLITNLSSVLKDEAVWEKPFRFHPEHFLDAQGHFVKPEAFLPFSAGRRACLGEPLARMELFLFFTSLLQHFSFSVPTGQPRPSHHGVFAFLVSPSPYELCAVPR
Outline: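 P450-Glo CYP2D6 system: proluciferin substrate converted by enzyme to luciferin, read by luminescence proportional to activity. Enzyme-substrate mix with compound 10 min at room temperature, then NADPH regeneration 1 h before detection reagent.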

[6] = molecular target: Cytochrome P450 2C9 (Homo sapiens) (UniProt P11712); assay: Cytochrome P450 family 2 subfamily C member 9 (CYP2C9) small molecule antagonists: luciferase biochemical (cell-free) qHTS assay (AID 1645842; active means well fitted curve in the direction sought with a large enough effect in the repeat runs; an effect the other way counts as inactive or inconclusive; further: nearly all actives have a fitted effect of over 55% in size; further: potency means the concentration at half of the fitted maximal effect)
Chain of Cytochrome P450 2C9 (Homo sapiens) (P11712 whole entry, looked up): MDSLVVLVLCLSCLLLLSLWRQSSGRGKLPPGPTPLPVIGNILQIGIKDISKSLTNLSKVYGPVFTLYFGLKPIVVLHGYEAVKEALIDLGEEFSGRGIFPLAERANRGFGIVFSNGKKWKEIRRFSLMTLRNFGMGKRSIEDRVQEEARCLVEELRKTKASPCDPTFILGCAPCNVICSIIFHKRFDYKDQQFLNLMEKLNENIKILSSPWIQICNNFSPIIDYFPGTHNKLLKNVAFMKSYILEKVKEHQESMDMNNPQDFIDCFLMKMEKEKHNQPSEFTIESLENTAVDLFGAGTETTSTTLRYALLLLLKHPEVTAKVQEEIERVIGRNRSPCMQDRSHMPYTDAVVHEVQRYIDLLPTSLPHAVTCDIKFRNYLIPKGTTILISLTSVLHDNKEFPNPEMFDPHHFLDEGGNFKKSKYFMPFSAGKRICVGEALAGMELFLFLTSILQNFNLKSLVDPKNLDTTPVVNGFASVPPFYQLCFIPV
Outline: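 P450-Glo CYP2C9 system: proluciferin substrate with enzyme in mix containing 0.4% BSA, 10 min at room temperature, then NADPH regeneration solution added and incubated 1 h at 37C. Detection reagent stopped reaction; luminescence read after 20 min as RLU.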

## Cc1cc(SCc2sc(-c3ccc(C(F)(F)F)cc3)nc2C)ccc1OCC(=O)O
[1]
  outcome: inactive
[2]
  Potency: inactive
[3]
  Potency: inactive
[4]
  Potency: inactive

## CCc1cc(Nc2nccc(-c3c(-c4ccc(OC)c(C(=O)Nc5c(F)cccc5F)c4)nc4ccccn34)n2)c(OC)cc1N1CCC(N2CCN(S(C)(=O)=O)CC2)CC1
[1]
  outcome: inactive
[2]
  Potency: 0.006 µM (active)
[4]
  Potency: inactive and 5.9 µM (active)

## Cc1n[nH]c(C)c1Cc1sc2c(c1C(=O)N1C[C@H](O)CO1)c(=O)n(C)c(=O)n2CC(C)C
[1]
  outcome: inactive
[3]
  Potency: inactive

## CCCCCCCc1ccc(CCc2cccc(O)c2C(=O)O)cc1
[2]
  Potency: inactive
[4]
  Potency: inactive

## COCCNCCCn1c(C(=O)CF)c(-c2ccc(C)cc2)c2c(N)ncnc21
[1]
  outcome: inactive
[2]
  Potency: inactive
[3]
  Potency: 18.6 µM (active)
[4]
  Potency: 16.6 µM (active)

## Cc1ccc2c(c1)C(=O)[C@@]1(O)CCN(c3ccccc3)C1=N2
[2]
  Potency: inactive
[5]
  Potency: inactive

## COc1c(Cl)cc2c([nH]c3cnccc32)c1NC(=O)c1cccnc1C
[1]
  outcome: inactive
[2]
  Potency: inactive
[3]
  Potency: 9.34 µM (active)
[4]
  Potency: 9.34 µM (active)

## Cc1csc(NC(=O)c2sc3nc4c(c(C(F)(F)F)c3c2N)CCC4)n1
[1]
  outcome: inactive
[2]
  Potency: inactive
[4]
  Potency: inactive

## O=C(O)[C@@H](c1ccc(OCc2ccc3ccccc3n2)cc1)C1CCCC1
[1]
  outcome: inactive
[2]
  Potency: inactive
[3]
  Potency: inactive
[4]
  Potency: inactive

## CS(=O)(=O)Oc1ccc2c(NC(N)=O)c(C(=O)c3ccc(Cl)cc3Cl)oc2c1
[1]
  outcome: inactive
[3]
  Potency: inactive
[4]
  Potency: inactive

## NC(=O)c1ccc(-c2nc(-c3ccc4c(c3)OCCO4)c(-c3ccccn3)[nH]2)cc1
[1]
  outcome: inactive
[2]
  Potency: inactive
[3]
  Potency: inactive
[4]
  Potency: inactive

## CN[C@@H](C)C(=O)N[C@H]1CCCC[C@H]2CC[C@@H](C(=O)N[C@@H](c3ccccc3)c3cn(CCCCc4ccc(CCCCn5cc([C@@H](NC(=O)[C@@H]6CC[C@@H]7CCCC[C@H](NC(=O)[C@H](C)NC)C(=O)N76)c6ccccc6)nn5)cc4)nn3)N2C1=O
[1]
  outcome: inactive
[2]
  Potency: inactive
[4]
  Potency: inactive

## COc1ccccc1-c1cccc(-c2c(O)c3cc(C#N)c(Cl)cc3[nH]c2=O)c1
[2]
  Potency: inactive
[6]
  Potency: 35.5 µM (active)
[3]
  Potency: inactive
[4]
  Potency: inactive

## COc1ccc(CC2=NN3C([C@@H](CCc4ccccc4)[C@@H](C)O)=NC(C)C3C(=O)N2)cc1OC (some centres undefined)
[1]
  outcome: inactive
[2]
  Potency: inactive
[4]
  Potency: inactive

## COc1ccc(C2=N[C@H](c3ccc(Cl)cc3)[C@H](c3ccc(Cl)cc3)N2C(=O)N2CCNC(=O)C2)c(OC(C)C)c1
[1]
  outcome: inactive
[2]
  Potency: inactive
[3]
  Potency: 18.6 µM (active)
[4]
  Potency: 18.6 µM (active)

## COc1cccc2cc(-c3nc(C4CCC(C(=O)O)CC4)n4ncnc(N)c34)[nH]c12 (centres undefined)
[1]
  outcome: inactive
[5]
  Potency: inactive
[6]
  Potency: inactive
[3]
  Potency: 5.9 µM (active) and 731 nM (active)
[4]
  Potency: 4.68 µM (active) and 820 nM (active)

## COc1ccccc1[C@H](c1cccc2ccccc12)[C@@](C)(C#N)C(=O)N1CCC(c2cccc(C(F)(F)F)c2)CC1
[1]
  outcome: inactive
[3]
  Potency: inactive
[4]
  Potency: inactive

## Cc1cc(Nc2nc(N[C@@H](C)c3ncc(F)cn3)ncc2Cl)n[nH]1
[1]
  outcome: inactive
[3]
  Potency: 2.05 µM (active) and 2.95 µM (active)

## C[C@H](NC(=O)Cc1cc(F)cc(F)c1)C(=O)N[C@@H]1C(=O)N(C)c2ccccc2-c2ccccc21
[1]
  outcome: inactive
[3]
  Potency: inactive

## OCCC#Cc1nc(-c2ccc(F)cc2)c(-c2ccncc2)n1CCCc1ccccc1
[1]
  outcome: inactive
[2]
  Potency: inactive
[3]
  Potency: 16.4 µM (active) and 11.8 µM (active)
[4]
  Potency: 18.4 µM (active) and 9.34 µM (active)

## CN(C)c1ccc(C2Nc3ccc4ccccc4c3C3=C2C(=O)CC(C)(C)C3)cc1Br (centres undefined)
[1]
  outcome: inactive
[2]
  Potency: inactive
[3]
  Potency: inactive
[4]
  Potency: inactive

## CCOc1cc(N2CCC(O)CC2)ccc1Nc1ncc2c(n1)N(C)c1ccccc1C(=O)N2C
[1]
  outcome: inactive
[2]
  Potency: inactive
[3]
  Potency: 2.35 µM (active)
[4]
  Potency: 2.63 µM (active)

## CN([C@@H](Cc1ccc(OS(=O)(=O)c2cccc3cnccc23)cc1)C(=O)N1CCN(c2ccccc2)CC1)S(=O)(=O)c1cccc2cnccc12
[3]
  activity change, negative = viability loss: 7.52% [at 4.96 µM] (inactive)

## CC[C@H](Nc1ncnc2nc[nH]c12)c1nc2cccc(F)c2c(=O)n1-c1ccccc1
[1]
  outcome: inactive
[3]
  Potency: 164 nM (active) and 833 nM (active)
  activity change, negative = viability loss: -6.84% [at 9.23 µM] (inactive)
[4]
  Potency: 231 nM (active) and 1.18 µM (active)
  activity change, negative = cell killing: -1.09% [at 9.23 µM] (inactive)

## CCC(=O)N[C@H]1CC[C@H](C(=O)N(C)c2ccc(-c3nc4ccccc4o3)cc2)C1
[1]
  outcome: inactive
[2]
  Potency: inactive
[4]
  Potency: 18.6 µM (active)

## CN(C)c1ccc(Nc2nc(N)n(C(=O)c3c(F)cccc3F)n2)cc1
[1]
  outcome: inactive
[3]
  Potency: 1.48 µM (active)
